About 83,000 compounds went through this panel and 20% of them were active in at least one assay; those are over-represented in the sample as a whole.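 A percent growth of 40 corresponds to 60% growth inhibition; 0 means no net growth; -100 means all cells died. Active threshold: below 10.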 Activity calls are given as the source filed them.
Tests used:
Assay in all cases: NCI-60 one-dose screen, 48 h (100 = growth as untreated, 0 = no growth, -100 = all killed)
Conditions in all cases: 10 µM unless noted
[1] = test system: RPMI-8226 leukemia
[2] = test system: OVCAR-8 ovarian
[3] = test system: OVCAR-5 ovarian
[4] = test system: OVCAR-4 ovarian
[5] = test system: SK-OV-3 ovarian
[6] = test system: IGROV1 ovarian
[7] = test system: OVCAR-3 ovarian
[8] = test system: HS 578T breast
[9] = test system: NCI/ADR-RES ovarian
[10] = test system: T-47D breast

Measured: growth

CCCC[N+](CCCC)=c1ccc2nc3c(C)cc(N(CC)CC)cc3sc-2c1
active: [1] -48.2% | [2] 5.84% | [3] 4.55% | [5] -8.75% | [7] -23.3% | [8] 6.6% | [9] -11.9% | [10] -23.3%
inactive: [4] 22.9% | [6] 43.2%

NC(=O)NN=C(C1CC1)C1CC1
inactive: [1] 114% | [2] 123% | [3] 101% | [4] 104% | [5] 104% | [6] 109% | [7] 106% | [8] 97% | [9] 105% | [10] 107%

Cc1cc2c(cc1C)Nc1sc(NC(=O)CN3CCN(C)CC3)nc1C(=O)N2
inactive: [1] 105% | [2] 103% | [3] 105% | [4] 108% | [5] 99.6% | [6] 112% | [7] 112% | [8] 106% | [9] 103% | [10] 94.1%

COc1ccc(-c2nn(-c3ccccc3)cc2/C=C2\SC(=S)N(CCc3ccc(O)cc3)C2=O)cc1
inactive: [1] 70.2% | [2] 86.5% | [3] 99.7% | [4] 78.7% | [5] 98.8% | [6] 78.6% | [7] 94% | [8] 79.1% | [9] 90.3% | [10] 56.3%

CC[C@H](C)C(=O)O[C@H]1C[C@@H](C)C=C2C=C[C@H](C)[C@H](CC[C@@H]3C[C@@H](O)CC(=O)O3)[C@H]21
inactive: [1] 71.8% | [2] 61.9% | [3] 87.2% | [4] 111% | [5] 83.7% | [6] 55.9% | [7] 102% | [8] 94% | [9] 32.1% | [10] 96.7%

COc1ccc(/C=C/C(=O)Nc2cccnc2Nc2ccc(F)cc2)cc1
inactive: [1] 88.6% | [2] 92.7% | [3] 104% | [4] 91.1% | [5] 101% | [6] 117% | [7] 112% | [8] 103% | [9] 93.1% | [10] 87.7%

S=C1SCN(Cc2ccccc2)CN1Cc1ccco1
inactive: [1] 37.5% | [2] 89.1% | [3] 120% | [4] 99.9% | [5] 96.2% | [6] 84.4% | [7] 75.3% | [8] 109% | [9] 99.2% | [10] 59.3%

Fc1ccc(-c2nnc(-c3c(-c4ccc(F)cc4)nc4ncccn34)o2)cc1
inactive: [1] 92.5% | [2] 95.7% | [3] 87.3% | [4] 106% | [5] 112% | [6] 106% | [7] 110% | [8] 115% | [9] 97.3% | [10] 95.4%

COc1ccc2c(c1)C(=O)c1c-2c(OCCCN(C)C)nc2cc(Br)ccc12
inactive: [1] 73.4% | [4] 88.6% | [5] 81.3% | [6] 71.3% | [7] 89.1% | [8] 81.4% | [9] 65.6% | [10] 84%
active: [2] 3.85% | [3] -46%

Cc1c(C(N)=O)sc2ncn(Cc3ccccc3)c(=O)c12
active: [6] 2.39%
inactive: [1] 59.5% | [2] 110% | [3] 101% | [4] 111% | [5] 106% | [7] 104% | [8] 67.7% | [9] 105% | [10] 98.1%

COc1ccc2nc3cc(Cl)ccc3c(N3CCN(c4ccnc(Nc5ccc(F)cc5)n4)CC3)c2c1
inactive: [1] 63.4% | [2] 75.8% | [3] 95% | [4] 64.8% | [5] 111% | [6] 87.5% | [7] 82.4% | [8] 94.2% | [9] 71.3% | [10] 54.5%

CC1(C)OC(=O)C(=Cc2ccccc2Br)C(=O)O1
inactive: [1] 95.5% | [2] 99.4% | [3] 96.6% | [4] 102% | [5] 111% | [6] 102% | [7] 106% | [8] 101% | [9] 106% | [10] 102%

Reference: PubChem BioAssay (NCI)
